Where “and” joins values, the source holds several entries; their conditions need not be identical. Equal entries are not always repeated.
Legend:
Assay type in all cases: functional
Plasmodium falciparum [1] = test: GSK_TCMDC: Inhibition of Plasmodium falciparum 3D7 in whole red blood cells, using parasite LDH activity as an index of growth. Test compounds present at 2uM
Plasmodium falciparum [2] = test: GSK_TCMDC: Inhibition of Plasmodium falciparum Dd2 in whole red blood cells, using parasite LDH activity as an index of growth. Test compounds present at 2uM
HepG2 = test: GSK_TCMDC: Percent inhibition of human HepG2 cell line. Test compounds present at 10uM.

## CC[C@H]1CN2CCc3cc(OC)c(OC)cc3[C@@H]2C[C@@H]1C[C@H]1NCCc2c1cc(OC)c(O)c2Cl
Plasmodium falciparum [1]
  Inhibition: 100%
Plasmodium falciparum [2]
  Inhibition: 100%
HepG2
  Inhibition: 51%

## CC[C@H]1CN2CC[C@H]1C[C@H]2[C@H](O)c1cc(-c2ccccc2F)nc2ccc(OC)cc12.Cl
Plasmodium falciparum [1]
  Inhibition: 99%
Plasmodium falciparum [2]
  Inhibition: 98%
HepG2
  Inhibition: 13%

## CC[C@H]1CN2CC[C@@H]1C[C@H]2[C@H](O)c1cc(N2CCCC(C)(C)C2)nc2ccc(OC)cc12
Plasmodium falciparum [1]
  Inhibition: 100%
Plasmodium falciparum [2]
  Inhibition: 72%
HepG2
  Inhibition: 25%

## CC(=O)Nc1ccc(OCCN(CC(C)(C)C)c2ccc(C#N)c(C(F)(F)F)c2)c(Cl)c1
Plasmodium falciparum [1]
  Inhibition: 87%
Plasmodium falciparum [2]
  Inhibition: 93%
HepG2
  Inhibition: 0%

## CC(C)CNCc1ccc(-c2cccc(CN(C(=O)Nc3ccccc3)C3CCN(Cc4ccccc4)CC3)c2)cc1.O=C(O)C(F)(F)F
Plasmodium falciparum [1]
  Inhibition: 100%
Plasmodium falciparum [2]
  Inhibition: 95%
HepG2
  Inhibition: 48%

## NC(=O)c1ccc2[nH]cc(C3CCN(CC4CCC(NC(=O)/C=C/c5ccc(Cl)c(Cl)c5)CC4)CC3)c2c1 (configuration not stated)
Plasmodium falciparum [1]
  Inhibition: 100%
Plasmodium falciparum [2]
  Inhibition: 26% and 32%
HepG2
  Inhibition: 0% and 11%

## O=C(/C=C/c1ccc(Cl)c(Cl)c1)NCCC1CCC(N2CCC(c3c[nH]c4ccc(O)cc34)CC2)CC1 (configuration not stated)
Plasmodium falciparum [1]
  Inhibition: 100%
Plasmodium falciparum [2]
  Inhibition: 3%
HepG2
  Inhibition: 19%

## CN(c1cc(NC(=O)c2cccs2)ccn1)C1CCN(Cc2ccccc2)CC1.O=C(O)C(F)(F)F
Plasmodium falciparum [1]
  Inhibition: 92%
Plasmodium falciparum [2]
  Inhibition: 87%
HepG2
  Inhibition: 0%

## Cl.O=C(c1cc(C(F)(F)F)cc(C(F)(F)F)c1)N1CCC(CCN2CCC3(CC2)C(=O)NCN3c2ccccc2)CC1Cc1ccc(Cl)c(Cl)c1 (configuration not stated)
Plasmodium falciparum [1]
  Inhibition: 100%
Plasmodium falciparum [2]
  Inhibition: 77%
HepG2
  Inhibition: 19%

Reference: ChEMBL document CHEMBL1157539, “Thousands of chemical starting points for antimalarial lead identification” (Nature, 2010)
